From PubChem BioAssay AID493191 (Broad Institute, 2011) come the findings set out here.

The campaign covered roughly 1,300 compounds. About 330 (25%) were called active. How the calls were made is not given here. Only a sample is shown. Entries with a potency or affinity are not part of this list.

This assay is described as follows: MALME3 melanoma cell viability loss, dose response, orthogonal assay for MITF inhibitor project, CellTiter-Glo, cherry-picked (AID 493191). Particulars: CellTiter-Glo luminescence, 24 h; series mostly up to 35 µM.
Turning to `CCCCN1CCc2c1nc1ccc(Br)cc1c2N`, the call was inactive. The value for `CCCOc1ccc(-c2c(=O)n(O)c3ccccc3[n+]2[O-])cc1` was “inactive”; that for `BrC(=C\c1ccccc1)/C=N/n1cnnc1` was “inactive”; that for `Cc1ccc(C#CC[N+]2(CC#Cc3ccc(C)cc3)CCCCC2)cc1` was “inactive”. The value for `CC(C)N1C/C(=C/c2cccnc2)C(=O)/C(=C/c2cccnc2)C1` was “inactive”.

On to `CN1C/C(=C/c2cccnc2)C(=O)/C(=C/c2cccnc2)C1`, for which the compound was classed as inactive.

Turning to `Cc1cccc(OCc2nc3ccccc3n2C)c1`, the call was inactive. The entry for `O=S(=O)(c1ccc(F)cc1)c1snnc1-c1ccccc1` is “inactive”; for `CCCOc1ccc(C(=O)C(CN2CCCC2)c2ccccc2)cc1` (stereo not drawn) it is “inactive”. The value for `O=C(/C=C/c1ccccc1Cl)NC1CCCCC1` was “inactive”. The entry for `O=C(CSc1ccc(Cl)cc1)NC1CCCC1` is “inactive”. Consider `O=C(CCCN1C(=O)S/C(=C\c2ccccc2)C1=O)NNC(=O)c1ccccc1O`, for which the result was inactive.

For `N/C(=N\OC(=O)c1ccccc1Cl)c1ccccn1`, the compound was classed as inactive.

For `Cc1ccc(C(=O)c2no[n+]([O-])c2C(=O)c2ccc(C)cc2)cc1`, the call was inactive.

Consider `CN(C)c1ccc(/C=N\NC(=O)c2cccc3cc[nH]c23)cc1`, for which the compound was classed as inactive.

`CCOC(=O)N1CCN(C(=O)c2ccc(Cn3c(=S)[nH]c4ccc(Br)cc4c3=O)cc2)CC1`: the outcome was inactive. The value for `CCC(=O)N1CCN(c2ccc(Cl)cc2NC(=O)c2ccc([N+](=O)[O-])o2)CC1` was “inactive”; that for `Cn1c(/C(C#N)=C/c2ccc(-c3ccc(S(N)(=O)=O)cc3)o2)nc2ccccc21` was “inactive”.

For `Clc1c(-c2ccccc2)nc2ccccn12`, the compound was classed as inactive. In the case of `Cc1cc(N2CCOCC2)n2ncc(-c3ccccc3Cl)c2n1`, the compound was called inactive. The value for `Cc1cc(C(=O)CN2C(=O)c3ccccc3S2(=O)=O)c(C)n1-c1ccccc1` was “inactive”; that for `C#Cc1cccc(NC(=O)CSc2nnc(-c3ccc(C(F)(F)F)cn3)o2)c1` was “inactive”. Turning to `Cc1ccc(CC(=O)Nc2ccc(Cl)cn2)cc1`, the compound was called inactive.

Take `Cc1ccc2c(c1)Oc1ccc(NC(=O)CCl)cc1C(=O)N2`: the compound was called inactive. On to `CCCN(CC(=O)Nc1ccccc1C)C(=O)CCl`, for which the compound was classed as inactive. As for `CS(=O)(=O)c1ccc2nc(NC(=O)c3ccccc3Br)sc2c1`, the outcome was inactive.

For `O=C(c1ccc(F)cc1)C(CN1CCOCC1)c1ccccc1` (stereo not drawn), the call was inactive. In the case of `COc1ccc(S(=O)NC2CCCCC2)c(OC)c1C` (stereo not drawn), the compound was called inactive. The entry for `COc1cc(CN2CCC(Cc3ccccc3)CC2)cc(OC)c1OC` is “inactive”; for `CC(=O)c1ccc(S(=O)(=O)N2CCN(C(=O)/C=C/c3ccc4ccccc4n3)CC2)cc1` it is “inactive”.

`COc1ccc(NC(=O)c2cc3ccccc3[nH]2)cc1`: the compound was called inactive. Consider `COc1ccc2cc3cc(C(=O)NCCc4ccc(OC)c(OC)c4)oc3nc2c1`, for which the outcome was inactive. The entry for `Cc1cc(O)ccc1Nc1nc(-c2cccnc2)cs1` is “inactive”; for `CCOC(=O)C1CCCN(C(=O)C2CCN(S(=O)(=O)CC)CC2)C1` (stereo not drawn) it is “inactive”. Regarding `CCOc1ccc(OCc2ccc(C(=O)N/N=C(\C)c3ccccn3)cc2)cc1`, the outcome was inactive.

Take `CCc1ccc(Nc2nc(C)cc(C)n2)cc1`: the compound was called inactive.

For the compound `CCOC(=O)c1ccc(NC(=O)CC2SCCNC2=O)cc1` (stereo not drawn), the compound was called inactive. The value for `CCOC(=O)c1ccc(NC(=O)Cc2cccs2)cc1` was “inactive”; that for `COc1ccccc1-c1nnc(-c2ccc(C)cc2)o1` was “inactive”. Take `COCCNC(=O)c1cc2sc3ccccc3c2s1`: the outcome was inactive.

Turning to `O=C(N/N=C/c1cc(Cl)ccc1O)c1ccncc1`, the compound was classed as inactive. The value for `COc1cc2nc(SCC(=O)NCc3ccco3)n(Cc3ccc(Cl)cc3)c(=O)c2cc1OC` was “inactive”; that for `CCCCCCN1C=CC(=C2C(=O)c3ccccc3C2=O)C=C1` was “inactive”; that for `CC1CCN(Cc2nc(-c3ccc(Cl)cc3)no2)CC1` was “inactive”. The entry for `CC1CC(C)C[N+](=C2C=C(N3CCCC3)CC(C)(C)C2)C1` (stereo not drawn) is “inactive”; for `Cc1ccc(C(=O)C[n+]2cc(-c3ccc(C)cc3)n3c2CCCCC3)cc1` it is “inactive”.

With `Cc1ccc(C(=O)NC2=NCCS2)cc1Cl`, the result was inactive. The entry for `C=CC[n+]1c(-c2ccc(C)cc2)csc1Nc1ccc(NC(C)=O)cc1` is “inactive”. The value for `CCOc1ccc2nc(NC(=O)Cc3cccs3)sc2c1` was “inactive”.

As for `CC(C)(CO)NC(=O)c1ccc2nc(Cc3cccc(Cl)c3)oc2c1`, the compound was classed as inactive. Turning to `Cc1nn(C)cc1/C=C/C(=O)c1cccs1`, the compound was called inactive. Consider `CCOc1ccc(-n2c(-c3ccc(Br)cc3)c[n+]3c2CCCCC3)cc1`, for which the call was inactive.

Take `O=C1c2ccccc2C(=O)N1CCSc1ccccc1`: the compound was classed as inactive. Take `COc1cccc(NC(=O)Nc2cccc(C(=O)O)c2)c1`: the result was inactive. In the case of `COc1cc(OC)cc(C(=O)Nc2ccc3c(c2)OCCO3)c1`, the result was inactive. The value for `CCN(C(=O)c1ccco1)c1nc(-c2ccc(OC)cc2)cs1` was “inactive”; that for `COc1cc2c(cc1O)C(SC)=NC(C)(C)C2` was “inactive”; that for `CC(C)c1ccc(/C=N/Nc2ccc(C(=O)O)cc2)cc1` was “inactive”.

In the case of `CCN1c2ccccc2NC2C1C(C(C)=O)C(=O)N2c1ccc(Cl)cc1` (stereo not drawn), the outcome was inactive. With `Cc1nc(NCCOc2ccccc2)sc1C(=O)Nc1ccccc1`, the outcome was inactive. The value for `CCOC(=O)c1sc(-c2ccccc2)cc1N` was “inactive”; that for `CCOC(=O)c1c(C)[nH]c(C)c1C(=O)COC(=O)c1ccc([N+](=O)[O-])s1` was “inactive”. `COc1ccc(C)cc1Nc1nc(N)c2cc(OC)c(OC)cc2n1`: the result was inactive. The entry for `CC(C)CC(=O)NC(c1cccs1)c1ccc2cccnc2c1O` (stereo not drawn) is “inactive”. Turning to `N/C(=N\OC(=O)c1ccncc1)c1cccc([N+](=O)[O-])c1`, the outcome was inactive.

Regarding `Cc1c(C#N)c(NC(=O)CCl)n(Cc2ccccc2)c1C`, the call was inactive. For `Fc1cccc(Cl)c1CSc1nnc(-c2ccncc2)o1`, the result was inactive. On to `Cc1ccc(OCC(=O)Nc2ccccc2F)cc1`, for which the compound was called inactive. The value for `CC(=O)N/C(N)=N/c1nc(=O)c2ccccc2s1` was “inactive”; that for `NC(=O)c1c(NC(=O)c2cccnc2)sc2c1CCCCC2` was “inactive”.

For `CCOc1ccc(N/C=C/C(=O)c2ccc(OC)c(OC)c2)cc1`, the compound was called inactive. For the compound `OCCNc1c2ccccc2nc2ccccc12`, the call was inactive. For `Clc1ccc(-c2noc(CN3CCOCC3)n2)cc1`, the compound was classed as inactive.

With `NNC(=O)Cn1c(SCc2ccccc2)nc2ccccc21`, the compound was classed as inactive. The value for `O=C(Nc1ccc([N+](=O)[O-])cc1)c1ccccc1` was “inactive”; that for `COc1ccc(N/C=C\C(=O)c2ccc3ccccc3c2)cc1` was “inactive”; that for `COc1ccc(-c2csc(Nc3ccccn3)n2)cc1OC` was “inactive”. The entry for `Cc1ccccc1NCc1nc2ccccc2n1C` is “inactive”; for `O=C(c1cc2ccccc2oc1=O)N1CCN(c2ncccn2)CC1` it is “inactive”; for `N#C/C(=C\c1ccc(OCc2ccc(C(=O)O)cc2)cc1)C(=O)N1CCOCC1` it is “inactive”. In the case of `N#Cc1nc(/C=C/c2ccccc2)oc1NCCCN1CCOCC1`, the compound was called inactive. Take `CCN1CCN(c2ccc(Nc3ccnc4ccccc34)cc2)CC1`: the outcome was inactive.

As for `CCn1c(C)cc(C(=O)CN2C(=O)c3ccccc3S2(=O)=O)c1C`, the compound was called inactive.

On to `Cc1ccc(SCc2cn3cc(Cl)ccc3n2)cc1`, for which the compound was classed as inactive. The value for `Cc1ccc(-c2c[n+](Cc3cccc(Cl)c3)c3n2CCC3)cc1` was “inactive”; that for `CC(OC(=O)c1ccc([N+](=O)[O-])s1)C(=O)NC1CCCCC1C` (stereo not drawn) was “inactive”.

For the compound `CCN(CC(=O)Nc1ccc2c(c1)OCCO2)C(=O)c1ccc([N+](=O)[O-])s1`, the compound was called inactive. The value for `CCOC(=O)Cn1c(=NC(=O)c2ccc([N+](=O)[O-])s2)sc2ccccc21` was “inactive”; that for `Nc1nc2ccccc2n1/N=C/c1ccc(-c2ccccc2)o1` was “inactive”. The value for `O=[N+]([O-])c1ccc(/C=N/n2c(CO)nc3ccccc32)s1` was “inactive”; that for `C=CCn1c(C)cc(C(=O)CN2C(=O)c3ccccc3S2(=O)=O)c1C` was “inactive”. The value for `Cn1c(/C=C/c2cccc([N+](=O)[O-])c2)c([N+](=O)[O-])c(=O)n(C)c1=O` was “inactive”; that for `Nc1ccc(-c2cc3ccccc3c(=O)o2)cc1` was “inactive”. On to `Cn1c(COc2ccccc2Br)nc2ccccc21`, for which the compound was called inactive. The entry for `O=C(CN1CCCCC1)Nc1scc2c1c(=O)oc1ccccc12` is “inactive”; for `CCc1ccc(-c2cc(C(=O)Nn3cnnc3)c3ccccc3n2)cc1` it is “inactive”; for `Cc1cn(CCC(=O)Nc2ccccc2N2CCOCC2)c2ccccc12` it is “inactive”. In the case of `O=C(Nc1ccccc1N1CCOCC1)c1ccc([N+](=O)[O-])o1`, the result was inactive.

Turning to `FC(F)(F)Oc1ccc(-c2cn3cccnc3n2)cc1`, the call was inactive. In the case of `CCN(CCO)c1ccc(N=Nc2cc(C)[nH]n2)cc1`, the compound was called inactive. As to `COc1cc(/C=C/C(=O)c2ccc3c(c2)OCCO3)cc(Br)c1OCC(=O)N(C)C`, the compound was called inactive. For `COCc1cc(C)nc2sc(C(=O)Nc3ccc(OC)cc3)c(N)c12`, the compound was classed as inactive.

For `Cc1ccccc1-c1nc(CN2CCC(C(=O)NCCCN3CCCC(C)C3)CC2)c(C)o1` (stereo not drawn), the compound was called inactive. Take `Cc1cc(C)c2nc(N3CCC(C(=O)NCCCN4CC(C)CC(C)C4)CC3)sc2c1` (stereo not drawn): the outcome was inactive. The value for `COc1cc(-c2nnc(-c3ccco3)o2)ccc1OCc1ccccc1` was “inactive”. Take `COc1ccc(-c2nc(-c3ccccc3OC)no2)cc1OC`: the outcome was inactive. The entry for `COc1ccc(-c2nc3n(c2C)Cc2ccccc2-3)cc1` is “inactive”; for `Cn1nnnc1Sc1ncnc2scc(-c3ccc[nH]3)c12` it is “inactive”.

On to `S=c1[nH]nc(-c2ccco2)n1/N=C/C(Cl)=C/c1ccccc1`, for which the result was inactive. As for `Oc1cc(NCc2cccnc2)ccc1-c1nc2ccccc2o1`, the outcome was inactive. For the compound `O=C(Nc1ccc(-c2nc3ncccc3o2)cc1)c1ccc([N+](=O)[O-])o1`, the compound was called inactive.

Consider `Cc1ccc2nc(-c3cccnc3)oc2c1`, for which the compound was called inactive. `O=C(Nc1ccccc1Cl)c1cc(=O)c2ccccc2o1`: the result was inactive. The value for `CC(=NNC(=S)N1CCN(c2ccccn2)CC1)c1nccs1` was “inactive”. On to `Oc1c(Cl)cc(Cl)cc1/C=N/Nc1ncc(Br)cn1`, for which the result was inactive.

As for `CC(C)(C)C1CCC(OC(=O)CN2CCCCC2)CC1` (stereo not drawn), the call was inactive. The value for `Cc1ccc(NC(=O)Nc2ccccc2)nc1` was “inactive”. The value for `COc1cc(C2C(C#N)=C(N)Oc3cc(N(C)C)ccc32)cc2c1OCO2` (stereo not drawn) was “inactive”.
